The source made the active and inactive calls. Rule for the calls: active = hit-call score of the fitted dose curve at least 0.9, where 1 is the maximum; inactive = score below 0.9.
Assay: ATG_CRE_CIS: Attagene CIS-FACTORIAL HepG2 Assay for human cAMP Responsive Element (CRE) binding protein 3 (AID 2282926)
Conditions: HepG2 CRE cis-reporter, Attagene multiplexed mRNA; actives raise or lower the signal
Method in brief: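 Induced reporter mRNA from a CRE cis element, measured in HepG2 among many multiplexed units at 24 h. Detection used RT-PCR plus capillary electrophoresis of fluorescent fragments; DMSO served as negative control.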

SMILES | AC50 | outcome
Cc1[nH]cnc1C[C@H]1CCc2c(C)c3ccccc3n2C1=O | 29.7 µM (active) | 
CC(C)CCCCCCCOC(=O)CCCCC(=O)OCCCCCCCC(C)C |  | inactive
O=P(OC(CCl)CCl)(OC(CCl)CCl)OC(CCl)CCl | 72.3 µM (active) | 
CN(C)c1ccc(Cc2ccc(N(C)C)cc2)cc1 |  | inactive
CC(C)=CCCC(C)=CC=O | 162 µM (active) | 
COC(=O)c1ccccc1O |  | inactive
O=C1CCC(N2C(=O)c3ccccc3C2=O)C(=O)N1 (centres undefined) |  | inactive
CC(C)CC(C)(O)C#CC(C)(O)CC(C)C (centres undefined) |  | inactive
CCC(C)(C)C(=O)O[C@H]1C[C@@H](C)C=C2C=C[C@H](C)[C@H](CC[C@@H]3C[C@@H](O)CC(=O)O3)[C@H]21 |  | inactive
CC(C)(O)c1coc(S(=O)(=O)NC(=O)Nc2c3c(cc4c2CCC4)CCC3)c1 |  | inactive
O=C(OC[C@H]1O[C@@H](OC(=O)c2cc(O)c(O)c(OC(=O)c3cc(O)c(O)c(O)c3)c2)[C@H](OC(=O)c2cc(O)c(O)c(OC(=O)c3cc(O)c(O)c(O)c3)c2)[C@@H](OC(=O)c2cc(O)c(O)c(OC(=O)c3cc(O)c(O)c(O)c3)c2)[C@@H]1OC(=O)c1cc(O)c(O)c(OC(=O)c2cc(O)c(O)c(O)c2)c1)c1cc(O)c(O)c(OC(=O)c2cc(O)c(O)c(O)c2)c1 |  | inactive
Cn1cnc([N+](=O)[O-])c1Sc1ncnc2nc[nH]c12 |  | inactive
O=C(O)CC(O)C(=O)O (centres undefined) |  | inactive
CC[C@H](C)C(=O)O[C@H]1C[C@@H](C)C=C2C=C[C@H](C)[C@H](CC[C@@H]3C[C@@H](O)CC(=O)O3)[C@H]21 |  | inactive

Reference: PubChem BioAssay (EPA / NIEHS)
